An excerpt weighted towards active compounds, which were near 1.2% of everything screened.
Mac1 fbg inh = inhibitors of CD11b/CD18 adhesion to fibrinogen, primary screen, K562 cells, luminescence | Integrin beta-2 (Homo sapiens) + Integrin alpha-M (Homo sapiens), P05107+P11215 | ATPlite luminescence; Mn2+ added to activate the integrin | inhibition, % at 10 µM | 0.54% of 93,000 active | AID 1497, 2009;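 active = primary inhibition of 50% or more at 10 µM, then 40% or more on retest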
Target sequence (P05107 whole entry, looked up, other chains not shown): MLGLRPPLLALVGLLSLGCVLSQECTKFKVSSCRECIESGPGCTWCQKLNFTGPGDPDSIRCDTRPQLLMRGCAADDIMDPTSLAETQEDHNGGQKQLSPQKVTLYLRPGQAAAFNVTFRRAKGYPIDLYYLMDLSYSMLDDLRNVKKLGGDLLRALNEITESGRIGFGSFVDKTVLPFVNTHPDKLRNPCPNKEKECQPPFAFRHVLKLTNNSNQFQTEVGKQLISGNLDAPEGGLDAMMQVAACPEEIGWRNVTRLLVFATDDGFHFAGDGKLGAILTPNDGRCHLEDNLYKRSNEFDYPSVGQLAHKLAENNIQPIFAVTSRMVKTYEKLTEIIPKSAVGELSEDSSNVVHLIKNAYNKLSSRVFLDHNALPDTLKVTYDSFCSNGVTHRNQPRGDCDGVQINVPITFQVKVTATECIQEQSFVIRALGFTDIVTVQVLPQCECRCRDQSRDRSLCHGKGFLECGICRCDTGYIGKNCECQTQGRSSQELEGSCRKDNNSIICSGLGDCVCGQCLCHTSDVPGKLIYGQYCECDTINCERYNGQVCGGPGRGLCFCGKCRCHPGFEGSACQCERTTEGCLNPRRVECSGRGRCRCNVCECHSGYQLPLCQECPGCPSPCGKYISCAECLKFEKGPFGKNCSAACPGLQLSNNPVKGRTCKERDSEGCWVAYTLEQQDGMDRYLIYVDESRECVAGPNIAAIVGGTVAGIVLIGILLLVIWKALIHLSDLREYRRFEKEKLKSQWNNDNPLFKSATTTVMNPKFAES
Smad3 FoxH1 inh = Smad3/FoxH1 peptide binding inhibitors, primary screen, biochemical, TR-FRET; inhibition, % at 25 µM; TR-FRET Smad3/Dy647-FoxH1 peptide binding, europium anti-His; 0.29% of 88,000 active; Mothers against decapentaplegic homolog 3 (Homo sapiens), P84022;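 active = compounds that reduce the energy-transfer binding signal between the protein and its labelled peptide by more than half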;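 note: 0% = Smad3 plus labelled peptide maximal FRET and 100% = peptide-only background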
MRP1 act = H69AR viability gain despite doxorubicin, primary screen, MRP-1 activator project, H69AR cells, CellTiter-Glo | viability rescue | viability increase, % at 10 µM | 0.61% of 140,000 active | AID 799, 2007;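 active = viability gain under doxorubicin at or above a set limit, the compound median plus 3 SD, cut at about 4.7% in these data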;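 note: MRP-1 overexpressing cells given doxorubicin 25 µM after compound pretreatment; 18-22 h compound pretreatment then 72 h with doxorubicin before readout; 0% = doxorubicin-only wells and 100% = vehicle-treated cells without doxorubicin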
MRP reversal = reversal of MRP1-mediated doxorubicin resistance, primary screen, H69AR cells, doxorubicin co-treatment; H69AR cells + 2 uM doxorubicin, CellTiter-Glo, 72 h; differential viability (reversal), % at 10 µM; AID 602, 2007; 0.04% of 85,000 active;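 active = viability drop by adding the cancer drug above about 55%, with treated viability meeting a 40% cutoff, limit read from the data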;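 note: viability without doxorubicin minus viability with 2 µM doxorubicin for each compound; larger differential means the compound sensitizes cells more to doxorubicin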
Phagocytosis inh = inhibitors of macrophage phagocytosis, primary screen, imaging, J774A.1 cells, IgG beads; J774A.1 macrophage IgG-bead phagocytosis; inhibition, % at 5 µM; 0.07% of 110,000 active; AID 1029, 2008;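 active = inhibition above the mean of the plate negative controls plus 5 SD, cut at about 13% in these data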;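 note: phagocytic index as fraction of beads internalized from green versus red external bead signal; plate controls were DMSO negative control for no effect and cytochalasin-D positive control for full effect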
Mac1 fbg enh = enhancers of CD11b/CD18 adhesion to fibrinogen, primary screen, K562 cells, luminescence; ATPlite luminescence; AID 1499, 2009; activation, % at 10 µM; 0.07% of 93,000 active;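 active = 10 µM primary screen giving 50% or more activity, confirmed by 40% or more on retest at that dose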
Numbers without * were called inactive; . = not tested or not shown; + = active, no number; [ ] = dose if it differs, or a comment.

SMILES | Mac1 fbg inh | Smad3 FoxH1 inh | MRP1 act | MRP reversal | Phagocytosis inh | Mac1 fbg enh
N#C/C(=N\Nc1ccc(Cl)cc1)C(=O)c1ccccc1 | 94* | . | -3 | . | -1 | -8
CC(C)(C)NC(=O)CSC(=Nc1cccc(F)c1)NC#N | . | -7 | -3 | -8 | . | .
CCN(CC)c1ccc(/C=C2\CCC(/C=C(\C#N)C(=O)Nc3ccccc3F)=C2N2CCOCC2)cc1 | 59 | . | -3 | . | +[fluoresces] | 9
O=C1c2cc([N+](=O)[O-])ccc2-c2ccc3c4ccc5c6c(ccc(c7ccc1c2c73)c64)C(=O)c1cc([N+](=O)[O-])ccc1-5 | . | -15 | . | . | . | .
CC1(C)[C@@H]2CC[C@@]1(CC(=O)O)[C@@H](Cl)C2 | . | -6 | . | . | . | .
Clc1ccc(CSc2ncn[nH]2)cc1 | -7 | -2 | 5.9* | -2 | -1 | 3
CC(C)C[C@H](N)C(=O)O | . | 3 | . | . | . | .
O=C(Nc1ccc(Cc2ccncc2)cc1)C1CCC(N2C(=O)C3CC=CCC3C2=O)CC1 (stereo unspecified) | -6 | 56* | 0 | -7 | 0 | -1
CC(C)Oc1ccc(/C(O)=C2/C(=O)C(=O)N(CCCN3CCOCC3)C2c2ccncc2)cc1 (stereo unspecified) | . | -14 | . | 5 | . | .
COc1ccc(/C=N/Nc2nnc(-c3ccccc3)c(=O)[nH]2)cc1 | . | . | -4 | . | -3 | .
CC(C)(C)NC(NC(=O)Cc1ccccc1)C(Cl)(Cl)Cl (stereo unspecified) | . | . | 5.3* | . | . | .
Cc1ccc(-c2noc(CCC(=O)NCCN3CCN(Cc4ccccc4)CC3)n2)cc1 | -2 | 3 | -4 | 7 | 0 | 0
Cc1ccc(S(=O)(=O)N(C)c2ccc(C(=O)N3CCN(Cc4ccc5c(c4)OCO5)CC3)cc2)cc1 | 61* | -10 | -5 | -11 | 0 | -9
COc1cc(/C=C2\C(=O)ON=C2c2ccccc2)cc(OC)c1OC | . | . | 1 | . | . | .
Cc1nn(C)c(C)c1NC(=O)CSc1nc(-c2ccccc2Cl)nc2c1cnn2-c1ccccc1 | 7 | -19 | -3 | -26 | 0 | 42
Cc1ccc(OCC(=O)N2N=C(C(F)(F)F)CC2(O)C(C)(C)C)cc1C (stereo unspecified) | 80* | 13 | -2 | 7 | . | -7
CN1CCN(CCCN)CC1 | . | -5 | . | . | . | .
CC(=O)NC1=NN(c2ccccc2)C(=O)C1 | . | . | -2 | . | . | .
O=C(COc1ccc(S(=O)(=O)NCc2ccccc2)cc1Cl)NCC1CCCO1 (stereo unspecified) | 4 | 5 | -4 | -12 | -1 | 0
C(CCc1nnc2c(n1)CCCC2)Cc1nnc2c(n1)CCCC2 | . | -3 | . | . | . | .
Cn1c(SCc2nc(-c3ccccc3)no2)nnc1-c1ccco1 | . | 11 | -5 | 6 | . | .
COc1ccc2c(c1)c1c(C)c3cnccc3c(C)c1n2CCCN | . | 87* | . | . | . | .
CNc1oc(-c2ccc(C)cc2)nc1P(=O)(c1ccccc1)c1ccccc1 | . | . | 7.4* | . | . | .
c1cnc(SCCOc2cccc3ccccc23)nc1 | 20 | -3 | 1 | 10 | 0 | 5
O=C(CSc1nc2ccc([N+](=O)[O-])cc2[nH]1)NC1CCCCCC1 | 102* | . | -3 | . | -4 | -9
SMILES | Mac1 fbg inh | Smad3 FoxH1 inh | MRP1 act | MRP reversal | Phagocytosis inh | Mac1 fbg enh
Cc1ccc([C@@]2(C)CC/C(=N\N=C3/CC[C@](C)(c4ccc(C)c(C)c4)c4cc(C)c(C)cc43)c3cc(C)c(C)cc32)cc1C | . | 9 | . | . | . | .
c1cn2cc(CN3CCOCC3)nc2s1 | -6 | -1 | 0 | 3 | -2 | -1
CCCOc1ccc(Br)cc1CSC(=N)N | 102* | . | -2 | . | 4 | -7
O=C(CSc1nc2ccc([N+](=O)[O-])cc2[nH]1)NC1CCCCC1 | -7 | . | -1 | . | -4 | -3
CCOC(=O)c1c(NC(=O)CSc2nc3ccccc3s2)sc(C)c1C | -1 | . | -2 | . | -2 | -4
CCCC1=NN2C(=N)/C(=C\c3ccc(SCc4ccco4)o3)C(=O)N=C2S1 | 64* | 10 | -2 | -4 | . | 4
Cc1cc(C)nc(NN2C(=O)/C(=C/c3ccc(O)cc3)SC2=S)n1 | . | . | 7.8* | . | . | .
O=C(NCCc1ccccc1)C(=O)Nc1nccs1 | . | . | -2 | . | -11 | .
CC(NC(=S)Nc1ccccc1Cl)C(c1cccs1)N1CCCC1 (stereo unspecified) | . | . | -3 | . | -6 | .
O=C(c1ccccc1)N1CCC(c2nc(-c3ccc(S(=O)(=O)NCC4CCCO4)cc3)no2)CC1 (stereo unspecified) | 53 | 24 | 0 | 18 | -2 | -4
COC(=O)c1ccc2c(c1)C(C)(C)C(/C=C/c1ccc(O)cc1)=[N+]2C | 20 | . | -2 | . | 2 | -4
COc1cc(NCC[C@@H]2CCCCN2)c2ncccc2c1 | . | 14 | . | . | . | .
COc1ccc(OC)c(C2C(C(=O)Nc3nc4ccccc4s3)=C(C)NC3=C2C(=O)CCC3)c1 (stereo unspecified) | 12 | . | 0 | . | -3 | -1
Cc1nc(=O)c(-c2ccccc2)c(C)n1-c1ccc(C(=O)O)cc1 | -16 | 0 | 9.1* | -5 | 0 | 0
CCS(=O)(=O)NCc1csc(C)n1 | -9 | -1 | -3 | 7 | -1 | -2
CCc1nnc(NC(=O)c2ccc(S(=O)(=O)N3CCCCC3C)cc2)s1 (stereo unspecified) | -5 | 3 | 1 | 24 | 0 | -3
O=C(Cc1c(O)c2ccccc2[nH]c1=O)OC1CCCCC1 | -10 | 3 | 0 | 1 | -1 | 3
COC(=O)c1ccc(OC)c(CSc2nnc(COc3ccc(Cl)cc3)o2)c1 | 25 | 5 | 6.9* | 10 | . | 10
O=C1c2oc3ccccc3c(=O)c2C(c2cccc(Br)c2)N1Cc1ccco1 (stereo unspecified) | -3 | 6 | -4 | -2 | 2 | 60*
CC[C@H]1CC[C@H]2[C@H]3CC=C4C[C@H](OC(C)=O)[C@@H](N)C[C@@]4(C)[C@@H]3CC[C@]12C | . | -4 | . | . | . | .
COc1ccccc1N1CCN(C(=O)c2ccc([N+](=O)[O-])s2)CC1 | 1 | . | -2 | . | -8 | 2
COc1ccc(S(=O)(=O)N=C2C=C(C)C(=O)C(C)=C2)cc1 | 89* | . | -2 | . | 3 | 10
CCOc1ccc(-c2nc(C#N)c(NCC(C)C)o2)cc1 | -2 | 12 | 6.8* | 6 | 0 | 0
COc1ccc(NC(=O)c2oc3ccccc3c2NC(=O)C2CC2)cc1 | -1 | . | 1 | . | 0 | -1
O=c1cc(CNc2ccc(Br)cc2)nc2sccn12 | . | . | 8.7* | . | 10 | .
COc1ccc(N2C(=O)CCC(C(=O)NCCN3CCOCC3)C2c2ccc(OC)c(OC)c2)cc1 (stereo unspecified) | 1 | -3 | 1 | 20 | 44* | -1
COc1ccc(C(=O)NCc2ccccc2)cc1S(=O)(=O)N1CCCc2ccccc21 | -1 | . | 5.4* | . | . | -4
Cc1cc(C)nc(N/N=C/c2ccccc2)n1 | . | . | 1 | . | . | .

Screening results deposited in PubChem by several laboratories.
